Compound activity from PubChem.
Hits are enriched below; roughly 2.2% of the tested compounds scored in any of these assays.
aSyn 5UTR inh: MLPCN primary screen, SNCA 5' untranslated region. alpha-synuclein 5'UTR reporter, inhibitor activity. inhibition, % (tested at 7.5 µM). actives 0.82% (n = 300,000); in the data active = inhibition above about 60%;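 note: H4 neuroglioblastoma cells stably carrying SNCA 5'UTR luciferase fusion; 0% = DMSO wells and 100% = positive control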
APP 5UTR inh: inhibitors of APP translation via 5'UTR reporter, primary screen, APP 5'UTR luciferase, SH-SY5Y cells; SH-SY5Y APP 5'UTR-luciferase reporter, luminescence; inhibition, % at 2 µM; actives 0.82% (n = 190,000);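 active = inhibition above a set limit, derived from the sample mean plus 3 SD, cut at about 45% in these data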
Ba/F3 V617F tox: reduced viability of JAK2V617F-dependent Ba/F3 cells, primary screen, JAK2V617F inhibitor project, cell-based, Ba/F3 EpoR-JAK2V617F, luminescence; inhibition, % at 5.6 µM; ATP luminescence; actives 1.1% (n = 220,000); AID 1446, 2008;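 active = inhibition above the campaign mean plus 3 SD over all tested compounds, cut at about 24% in these data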;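 note: cytokine-independent growth of Ba/F3 cells driven by EpoR plus mutant JAK2; 0% = DMSO-treated cells and 100% = JAK inhibitor I control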
KLF5 inhibitor: KLF5 expression inhibitors, primary screen, DLD-1 cells, luminescence; AID 1700, 2009; actives 0.23% (n = 290,000); DLD-1 KLF5 promoter-luciferase reporter; inhibition, % at 5 µM;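 active = inhibition above a per-plate limit of that plate's mean compound inhibition plus 3 SD, cut at about 60% in these data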;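 note: 0% = DMSO wells and 100% = LY294002 at 200 µM; higher means less KLF5 promoter-driven luciferase light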
BaF3 parental: parental Ba/F3 cell viability inhibition, counter-screen for JAK2V617F inhibitor project, murine pro-B, CellTiter-Glo luminescence; CellTiter-Glo ATP luminescence; actives 1.1% (n = 220,000); inhibition, % at 5.6 µM;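 active = inhibition above a per-campaign cutoff, the mean inhibition of all tested compounds plus 3 SD, cut at about 27% in these data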;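 note: 0% = DMSO wells and 100% = JAK Inhibitor I control wells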
IEC-6 cytotox: cytotoxicity in IEC-6 intestinal epithelial cells, primary screen, cytotoxicity control for KLF5 inhibitor project, cell-based, luminescence. inhibition, % at 5 µM. actives 0.78% (n = 290,000). IEC-6 cytotoxicity, luminescence viability; in the data active = inhibition above about 22%;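 note: 0% = plate median of test compound wells and 100% = cytotoxic reference compound wells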
BaF3 parental 2: parental Ba/F3 cell viability inhibition, counter-screen for JAK2V617F inhibitor project, murine pro-B, CellTiter-Glo luminescence | shares compounds with Ba/F3 V617F tox | cells kept alive by added IL-3 | inhibition, % at 5.6 µM | actives 31% (n = 580) | AID 1520, 2009;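 active = cell growth inhibition above the hit limit set in the earlier mutant JAK2 cell screen, cut at about 27% in these data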;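 note: plate controls were DMSO-treated cells for no effect and JAK Inhibitor I control wells for full effect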
JAK2V617F conf: viability loss in Ba/F3 EpoR-JAK2V617F cells, confirmation, JAK2V617F inhibitor project, cell-based, luminescence, triplicate; AID 1521, 2009; actives 66% (n = 580); inhibition, % at 5.6 µM; shares compounds with Ba/F3 V617F tox; CellTiter-Glo luminescence;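 active = mean inhibition above the hit cutoff derived in the earlier primary screen, cut at about 25% in these data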;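 note: 0% = DMSO-treated cells and 100% = JAK inhibitor I control wells; higher means lower luminescence from reduced cell ATP and viability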
An asterisk follows results filed as active; ? = inconclusive; / = no result given.

SMILES	aSyn 5UTR inh	APP 5UTR inh	Ba/F3 V617F tox	KLF5 inhibitor	BaF3 parental	IEC-6 cytotox	BaF3 parental 2	JAK2V617F conf
Cc1ccc2nc(/C(C#N)=C\c3ccc([N+](=O)[O-])o3)[nH]c2c1	-24	6	9	1	-2	1	/	/
CCOC(=O)c1[nH]c(C)c(C(=O)NC2CCCCC2)c1C	11	0	100*	-40	6	6	-5	-21
CC(=O)Nc1ccc(Nc2nc(C)c([N+](=O)[O-])c(Nc3ccccc3)n2)cc1	?	17	0	2	3	-2	/	/
CC(/C=C/c1ccccc1)=N\NC(=O)Cn1cncn1	-4	/	31*	-10	-2	1	-6	-9
CC(Cc1ccsc1)NC(=O)CCc1nnc(COc2ccccc2)o1 (stereo unspecified)	19	-23	-1	-47	9	2	/	/
CCCCCCc1ccc(OC(=O)c2ccncc2)cc1	-23	/	/	-12	/	0	/	/
COc1cc(C(=O)NC(=S)N(C)Cc2ccccc2)cc(OC)c1OC	2	-3	2	-23	3	2	/	/
COc1ccccc1NS(=O)(=O)c1cccc(-n2c(O)c(C=Nc3ccccc3C(=O)O)c3ccccc3c2=O)c1	-66	/	24*	6	8	8	8	32*
CSCc1cc(N(C)C)nc(SCc2ccc(Cl)c(Cl)c2)n1	36	-8	42*	26	1	-2	-3	1
Oc1ccc(-c2nc3ccc4ccccc4c3c3c2CCC3)cc1O	-151	1	63*	-33	3	1	53*	97*
CC(C)C1C(C#N)=C(N)Oc2n[nH]c(-c3ccc4ccccc4c3)c21 (stereo unspecified)	-1	55*	33*	37	10	12	26	68*
Cc1[nH]c2ccccc2c(=O)c1C(=O)/C=C/c1ccccc1	-281	/	59*	2	-5	12	20	96*
COc1cc(NC(C)CCCN)c2ncccc2c1 (stereo unspecified)	3	/	/	/	/	/	/	/
c1ccc(CCNc2nc(-c3ccccn3)nc3ccccc23)cc1	1	/	58*	1	9	8	10	88*
Oc1c(C(Nc2nc3ccccc3s2)c2ccco2)ccc2cccnc12 (stereo unspecified)	66*	68*	26*	-7	7	1	35*	89*
O=C1/C(=C/c2cccc([N+](=O)[O-])c2)CCc2ccccc21	29	-8	5	-28	5	2	/	/
c1ccc(Sc2cccc3ccccc23)c(CNC2=NCCN2)c1	?	-12	34*	-12	10	9	39*	48*
Cc1c(NC(=O)COC(=O)c2cc(-c3ccc(-c4ccccc4)cc3)nc3ccccc23)c(=O)n(-c2ccccc2)n1C	-34	-100	30*	-59	21	2	59*	72*
Cc1cccc(NC(=O)c2cc(-c3cccnc3)nc3c(C)cccc23)n1	-20	/	/	-2	/	3	/	/
Cc1ccccc1Oc1cc(-n2ncc(Cl)c(Cl)c2=O)ncn1	/	95*	34*	-20	9	-5	100*	100*
COc1ccc(-n2nnnc2SCC(=O)c2ccc(O)c(O)c2)cc1	-10	-2	52*	-34	6	9	-1	79*
Cc1cc(NC(=O)CSc2nc(-c3ccco3)cc(C(F)(F)F)n2)no1	69*	18	61*	39	5	46*	48*	90*
COC(CN(C(=O)CCl)C(C(=O)NC1CCCCC1)c1ccc(C)cc1)OC (stereo unspecified)	-36	4	91*	-6	5	4	1	17
Cc1ccc(NC(=O)c2ccc(NS(=O)(=O)/C=C/c3ccccc3)cc2)nc1	-11	/	/	-49	/	-6	/	/
CC(=O)C1=C(c2ccc(Br)cc2)C(=O)c2ccccc2C1=O	24	68*	26*	-17	0	6	105*	98*
SMILES	aSyn 5UTR inh	APP 5UTR inh	Ba/F3 V617F tox	KLF5 inhibitor	BaF3 parental	IEC-6 cytotox	BaF3 parental 2	JAK2V617F conf
CCn1c(SCc2c(F)cccc2Cl)nnc1-c1ccco1	-23	-2	27*	8	-1	4	-2	4
O=C(N/C(=C/C=C/c1ccccc1)C(=O)N1CCOCC1)c1ccccc1Br	-38	-16	-1	8	-2	-3	/	/
Cc1c(C(=O)OCC(C)C)[nH]c2c1C(=O)CC(c1cccs1)C2 (stereo unspecified)	48	59*	24*	37	8	11	59*	88*
Cc1cc(C)cc(NC(=O)CSc2nnc(CN3CCOCC3)n2C)c1	-1	1	95*	-22	2	-2	-7	-6
S=C(Nc1ccc(Cl)cc1)Nc1cccc2cnccc12	-13	16	12	4	7	8	/	/
Cc1ccccc1OCC(O)Cn1c(=N)n(Cc2ccccc2)c2ccccc21 (stereo unspecified)	113*	/	48*	-15	17	6	21	53*
CS(=O)(=O)c1cccc(C(=O)Nc2ccc3c(c2)OCCCO3)c1	-101	/	/	-65	/	-4	/	/
CCOC(=O)C(=O)NCC(c1cccs1)S(=O)(=O)c1ccc(F)cc1 (stereo unspecified)	-5	/	/	/	/	/	/	/
O=C(COc1cccc2cccnc12)Nc1nccs1	-85	-46	0	-103	1	5	/	/
CCOCCc1c(O)nc(SCC)[nH]c1=O	8	/	-1	4	0	1	/	/
O=S1(=O)C=C(Sc2nc3cc(Cl)ccc3o2)c2ccccc21	55	40	44*	-10	7	-4	107*	99*
O=C(C1=C(O)C(=O)N(Cc2cccnc2)C1c1ccccn1)c1cccs1 (stereo unspecified)	-21	-26	-1	-10	5	4	/	/
Cc1cc(=O)oc2cc(OCCCC[n+]3ccccc3)ccc12	-11	/	-2	-51	-1	-6	/	/
Cc1ccc(-c2csc(Nc3ccccn3)n2)cc1	-27	/	/	-9	/	2	/	/
Cc1c(C(=O)Nc2cc(F)ccc2F)sc2nc3n(c(=O)c12)CCCCC3	-118	/	/	-149	/	2	/	/
O=C(NNC(=S)Nc1ccc(Cl)c(Cl)c1)c1ccccn1	68*	31	32*	50	4	6	51*	47*
